VP16 counter = VP16 counterscreen qHTS for inhibitors of ROR gamma transcriptional activity. Potency, µM (series often up to 53.6 µM), most hits filed as inhibitors. 310,000 tested, 3.5% active. Drosophila S2 Gal4-VP16 UAS-luciferase, luminescence, 20 h;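 also: Gal4-VP16 expression switched on by copper sulfate through the metallothionein promoter; nearly all actives have a fitted effect of over 50% in size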
HepG2 tox = qHTS for Inhibitors of TGF-b: Cytotox Counterscreen. Potency, µM (series often up to 46.1 µM), actives largely listed as cytotoxic. AID 588856, 2011. HepG2 CAGA-GFP viability, ATP luminescence, 18 h. 410,000 tested, 0.76% active
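HepG2 CAGA-GFP cells (1000/well, DMEM with 1% FBS) received compound, then TGF-beta at 500 pg/mL final, and were incubated 18 hours at 37 degrees C. Viability was read by CellTiter-Glo luminescence. Media-only wells were set as complete cell-killing and DMSO as no toxicity.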
ATXN2 expr inh = Primary qHTS for Inhibitors of ATXN expression; HEK-293 ATXN2-luciferase reporter, luminescence, 24 h; 360,000 tested, 0.72% active; Potency, µM (highest dose often 57 µM), usual class: inhibitors; also: nearly all actives have a fitted effect of over 55% in size
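qHTS (up to 57 uM final) was run with 24 h compound exposure of reporter cells at 37 °C. Each well was multiplexed: SteadyGlo luminescence measured ATXN2-luciferase expression after a fluorogenic Gly-Phe-AFC viability readout (25 uM final).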
RORg inh = qHTS for inhibitors of ROR gamma transcriptional activity. Potency, µM (titrated, usually from 53.6 µM), most hits filed as inhibitors. 310,000 tested, 5.4% active. Drosophila S2 Gal4-RORgamma UAS-luciferase reporter, 20 h. Nuclear receptor ROR-gamma (Mus musculus), P51450; also: nearly all actives have a fitted effect of over 60% in size
Target sequence (P51450 whole entry, looked up, the tested form may be a part): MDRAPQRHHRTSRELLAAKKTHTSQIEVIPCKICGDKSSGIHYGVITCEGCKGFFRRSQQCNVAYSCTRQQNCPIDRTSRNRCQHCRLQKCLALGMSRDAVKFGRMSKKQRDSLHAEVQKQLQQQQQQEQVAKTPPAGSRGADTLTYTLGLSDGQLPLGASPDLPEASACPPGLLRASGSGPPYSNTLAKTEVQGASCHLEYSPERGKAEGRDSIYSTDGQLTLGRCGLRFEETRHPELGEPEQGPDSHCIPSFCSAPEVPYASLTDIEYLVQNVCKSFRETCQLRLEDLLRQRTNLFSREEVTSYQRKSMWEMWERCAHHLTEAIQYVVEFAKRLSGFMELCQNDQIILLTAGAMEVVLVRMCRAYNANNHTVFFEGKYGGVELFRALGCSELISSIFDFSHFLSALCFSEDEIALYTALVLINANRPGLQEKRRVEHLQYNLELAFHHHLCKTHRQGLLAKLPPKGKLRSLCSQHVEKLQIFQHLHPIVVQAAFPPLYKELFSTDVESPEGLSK
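Schneider cells (Drosophila), stable Gal4 DBD–ROR gamma + UAS-luc; 1 hr cmpd preincubation; Cu2+ induction 700 uM final; 20 hr ambient; luminescence.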
TGFb inhibitor = qHTS for Inhibitors of TGF-b; Potency, µM (doses to about 46.1 µM), usual class: inhibitors; 410,000 tested, 1.2% active; HepG2 CAGA-GFP TGF-b/SMAD3 reporter, GFP fluorescence, 18 h; TGF-beta stimulated, 500 pg/mL final; also: nearly all actives have a fitted effect of over 65% in size
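Per well, imaged GFP fluorescence of HEPG2 CAGA-GFP cells gives the signal; cells get compound, then TGF-beta (500 pg/mL final), 18 h at 37 degrees C; %Activity versus -TGF-beta and +DMSO controls.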
ATXN viability = Viability Counterscreen for Primary qHTS for Inhibitors of ATXN expression; S2 cells (HEK-293 line with an ATXN2-luciferase reporter) viability, CellTiter-Fluor protease fluorescence, 24 h; Potency, µM (series often up to 56.7 µM), usual class: cytotoxic; 400,000 tested, 0.49% active; also: nearly all actives have a fitted effect of over 40% in size
Numbers stand for hits; n = inactive; u = inconclusive; x = no result shown; [ ] = dose if it differs, or a comment. In the library only some 6.3% were active in any assay of this set; here they are far more common. Calls follow the shape of the dose curve; as a rule, active = well fitted curve in the direction sought with a large enough effect; inconclusive = small, poorly fitted or top-dose-only effect, or another doubt; inactive = no such curve, though single readings can be large; an effect the other way counts as inactive or inconclusive.

SMILES	VP16 counter	HepG2 tox	ATXN2 expr inh	RORg inh	TGFb inhibitor	ATXN viability
COc1ccccc1[C@H]1C(c2cccc(Cl)c2)=NN(c2ccccc2)[C@@H]1CO	n	13µM	u	n	13µM	x
CC(C)(C)n1nnnc1C(c1cccs1)N1CCN(c2ccccc2)CC1 (centres undefined)	n	n	n	n	u	n
CN(C)c1ccc(C=Nc2ccccc2C(N)=O)cc1	10µM	n	u	u	n	n
O=C(O)c1ccc(/C=N/NC(=O)c2cc3ccccc3cc2O)cc1	x	n	n	x	u	n
CCOc1ccccc1N(CC)C(=O)c1noc2c1COc1ccc(C)cc1-2	x	n	n	x	n	n
CC(C)CC1=NN(C(=O)c2cccnc2)C(O)(C(F)(F)F)C1 (centres undefined)	13µM	n	n	11µM	n	u
Cc1sc(NC(=S)NC(=O)c2ccccc2)c(C#N)c1C	x	n	n	x	n	n
O=C1c2ccccc2NC(c2ccccc2)N1/N=C/c1ccccc1 (centres undefined)	11µM	n	n	10µM	n	n
COC(=O)c1ccc(C)c(NC(=O)CCNC(=O)c2ccc([N+](=O)[O-])cc2)c1	n	4.5µM	n	n	n	n
CCCn1nnc(NC(=S)NC(=O)c2ccccc2OC)n1	x	n	x	x	u	x
O=C1NC[C@H](Cc2ccccc2)N(C[C@H]2CCCN2C[C@H](Cc2ccccc2)N2C[C@H](Cc3ccc(O)cc3)N(CC3CCCCCC3)C(=O)C2=O)C1=O	x	n	u	x	u	u
CCCCN(CC)S(=O)(=O)c1ccc(C(=O)Nc2nnc(COC)o2)cc1	3.2µM	n	n	1.3µM	n	n
COc1ccccc1CNC(=O)C1CCCN(c2nnc(-n3c(C)ccc3C)s2)C1 (centres undefined)	x	n	n	x	u	n
COc1ccc(Cl)cc1NC(=O)NC1CCCCC1	n	n	n	n	n	n
COC(=O)/C=C1\S/C(=N/N=C/c2ccco2)NC1=O	n[10 µM]	n	x	7.1µM	n	u
COc1ccccc1C(=O)N/C(N)=N/c1nc2ccccc2o1	u	n	n	8.9µM	u	n
O=C(CCCn1c(=S)[nH]c2ccsc2c1=O)Nc1ccc2c(c1)OCCO2	u	n	n	11.2µM	n	n
COc1ccc(OCC(=O)Nc2nc3ccccc3[nH]2)cc1	n	n	n	0.79µM	n	n
CC(C)(C)c1ccc(N/N=C(\C#N)S(=O)(=O)C(C)(C)C)cc1	n	n	n	n	u	u
O=C(CSc1nnc(-c2ccco2)o1)c1ccccc1Cl	u	n	n[11.3 µM]	4µM	n	n
CC(C)c1ccc(OCC(=O)NNC(=S)NC(=O)c2ccco2)c(Br)c1	6.3µM	n	u	6.3µM	n	u
O=c1c(O)c(-c2ccc3c(c2)OCO3)oc2ccccc12	11µM	n	n	6.3µM	n	n
Cc1ccc2ccc3c(c2n1)NS(=O)(=O)c1ccc(C(F)(F)F)cc1-3	x	n	x	x	7.1µM	x
C/C(=N\NC(=O)c1ccc([N+](=O)[O-])cc1)c1c(O)cc(C)oc1=O	u	n	n	0.631µM	n	n
COc1ccc(NC(=O)COC(=O)c2cc(C)oc2C)c([N+](=O)[O-])c1	x	n	x	x	n	u
SMILES	VP16 counter	HepG2 tox	ATXN2 expr inh	RORg inh	TGFb inhibitor	ATXN viability
CCOC(=O)C1=C(N)Oc2cc(O)ccc2C1c1cccc(Cl)c1 (centres undefined)	u	n	n	n	20µM	n
CCC1CCCCN1S(=O)(=O)c1cc(C(=O)Nc2ccc(C)c(F)c2)ccc1F (centres undefined)	x	n	x	x	11µM	x
CC(C)NC(=O)N1CC2(CCN(C(=O)c3cc(C(F)(F)F)cc(C(F)(F)F)c3)CC2)C1	n	x	x	n	x	x
Nc1nnc(CC(=O)N/N=C/c2cc([N+](=O)[O-])cc(Br)c2O)s1	n[10 µM]	n	n	n	n	n
COc1ccc([C@H]2CC(=O)C[C@@H](CCn3cccn3)O2)cc1	x	x	n	x	x	n
CCNc1nc(C#N)nc(N2CCOCC2)n1	x	n	x	x	n	x
CC(C)(C)OC(=O)NCCCC[C@H](NC(=O)c1nc[nH]c1C(=O)N1CCN(c2ccccc2)CC1)C(=O)OC(C)(C)C	u	n	n	13µM	u	u
CCc1cccc(-n2nnc(S(=O)(=O)c3ccc(OC)cc3)c2C)c1	x	n	n	x	u	n
Cc1noc(C)c1C(=O)OCC(=O)Nc1cccc(S(=O)(=O)N(C)C)c1	n	n	n	u	n	n
CCN1C(=O)c2ccc(C(=O)Nc3cccc(C(=O)O)c3)cc2C1=O	u	n	n	10µM	n	x
Nc1ncnc2c1[nH]c(=S)n2C1OC(CO)C(O)C1O (centres undefined)	x	n	x	x	n	x
CCCCN(CCCC)c1ccc(/C=C2\C=Cc3ccccc32)cc1	x	n	x	x	n	x
O=C1CC(C(=O)Nc2ccccc2)S/C(=N\NC(=O)c2ccccc2Cl)N1 (centres undefined)	5µM	n	x	3.2µM	n	n
O=C(c1cccc(Cl)c1)N1CCN(c2ccc3c(c2)C2CC3CCN2C(=O)OCc2ccccc2)CC1 (centres undefined)	x	n	n	x	11µM	u
CSc1nnc(NC(=O)c2nc(S(=O)(=O)Cc3cccc(C)c3)ncc2Cl)s1	17.8µM	n	28.2µM	u	u	22.4µM
CCOC(=O)c1cc(S(=O)(=O)N2CCN(c3ccc(C(C)=O)cc3)CC2)[nH]n1	x	n	n	x	n	n
CC(=O)c1ccc(OCc2ccc(C(=O)c3ccccc3)cc2)cc1	u	n	n	u	n	n
Cc1ccccc1Oc1ccc2c(c1)[C@@H]1C[C@H]3[C@@H](C(=O)N1CC2)[C@H](C)ON3C	x	n	n	x	u	n
CC1=C(C)C(=O)C(N2CCOCC2)=CC1=O	u	n	u	22.4µM	n	n
COc1ccc(/C=N/NC(=O)c2nc(-c3ccccc3)n(-c3ccccc3)n2)c(O)c1	6.31µM	n	3.98µM	2.24µM	n	n
COc1cc2[nH]c(=S)nc(NCCCOC(C)C)c2cc1OC	u	n	u	16µM	n	n
CCC(=O)NNc1nc2c(C)c(C)ccc2s1	n	n	n	7.94µM	n	n
O=C(NC(=S)Nc1ccc(N2CCOCC2)cc1)c1ccc2c(c1)OCCO2	u	n	x	8.91µM	n	u

Screening results deposited in PubChem BioAssay by National Center for Advancing Translational Sciences (NCATS).
